The source of these data is PubChem BioAssay.

The test system of assay [1] is PRMT1 (protein arginine N-methyltransferase 1). As to the kind of experiment: PRMT1 binders on small-molecule microarrays, primary screen, biochemical, small-molecule microarray, 635 nm fluorescence (AID 1088).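 Note: binding of Prmt1 protein to compounds spotted on small-molecule microarray slides.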 The following applies: small-molecule microarray binding, higher = more signal.
Assay [2] is described as follows: yeast growth modulation, basal conditions, primary screen, YJM789 clinical isolate, OD600, 24 h (AID 1089).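 Note: growth of clinical yeast isolate S. cerevisiae YJM 789 seeded 1000 cells per well; test concentration not given here.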 The following applies: S. cerevisiae YJM789 growth, higher = more signal, called active from +8 up or from −8 down.
The nature of assay [3]: fission yeast growth modulation, primary screen, strain 972, OD600, 24 h, no modulator (AID 1090).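 Note: basal condition with compound alone and no growth modifier present; test concentration not given here.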 The following applies: S. pombe 972 growth, higher = more signal, called active from +8 up or from −8 down.
A short description of assay [4]: S. cerevisiae growth modulation with rapamycin, primary screen, strain BY4716, OD600, 96 h (AID 1091). Note: test concentration not given here. The following applies: higher = more signal, called active from +8 up or from −8 down.
The target of assay [5] is Torsin-1A-interacting protein 2 (Homo sapiens) (UniProt Q8NFQ8). As to the kind of experiment: LULL1 binders on small-molecule microarray, primary screen, cell lysate, human LULL1 lysate, 635/667 nm fluorescence (AID 1092).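 Note: probe is lysate of COS7 cells overexpressing human LULL1; score merges per-feature 667 nm fluorescence with signal-to-noise.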 The settings on record: hLULL1 lysate binding, 635 nm fluorescence, higher = more signal.
Assay [6] can be described thus: E. coli growth modulation, two-sided OD650, primary screen, E. coli filamentation project, strain DRC41, 24 h (AID 1093).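 Note: MC1000 strain lacking acrAB efflux and sulA so SOS filamentation is blocked; test concentration not given here.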 The settings on record: OD650, 24 h, higher = more signal, called active from +8 up or from −8 down.
The nature of assay [7]: small-molecule microarray binders of probe aLefty2, primary screen, biochemical, biotinylated probe, 635/667 nm fluorescence (AID 1094).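 Note: score merges spot fluorescence near 667 nm with spot signal-to-noise ratio.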 The settings on record: higher = more signal.
Assay [8] has as its system Noggin (protein binding on small-molecule microarray). As to the kind of experiment: Noggin binders on small-molecule microarray, primary screen, biochemical, 635/667 nm fluorescence (AID 1095).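 Note: score merges 667 nm feature fluorescence with signal to noise over triplicate slides.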 The settings on record: 635 nm fluorescence, higher = more signal.
Assay [9] addresses Neurogenic locus notch homolog protein 3 (Homo sapiens) (UniProt Q9UM47). As to the kind of experiment: NOTCH3 binders on small-molecule microarray, primary screen, biochemical, 635/667 nm fluorescence (AID 1096). The following applies: NOTCH3 binding, 635 nm fluorescence, higher = more signal.
Assay [10] can be described thus: small-molecule microarray binders of probe aEGFR, primary screen, biochemical, biotinylated probe, 635/667 nm fluorescence (AID 1097).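 Note: probe is a biotinylated anti-EGFR antibody binding compounds printed on slides; score combines fluorescence near 667 nm and signal to noise of each spot.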 The settings on record: higher = more signal.
The subject of assay [11] is Plasmodium falciparum Sir2 (PF13_0152, Sir2A). As to the kind of experiment: pfSir2 binders on small-molecule microarrays, primary screen, biochemical, small-molecule microarray, 635 nm fluorescence (AID 1098).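 Note: score merges spot fluorescence intensity with its signal-to-noise ratio.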 The following applies: small-molecule microarray binding, fluorescence 635 nm; higher = more signal.
The nature of assay [12]: small-molecule microarray binders of probe aDKK1, primary screen, biochemical, biotinylated probe, 635/667 nm fluorescence (AID 1099).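 Note: score merges 667nm spot fluorescence with signal to noise across triplicate slides; reference of the scale not given here.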 The settings on record: higher = more signal.
Assay [13] can be described thus: small-molecule microarray binders of probe aCHRDL2, primary screen, biochemical, biotinylated probe, 635/667 nm fluorescence (AID 1100). The following applies: higher = more signal.
Assay [14] can be described thus: splicing luciferase reporter signal modulators, primary screen, spliceosome inhibition project, cell-based, HEK293, splice +/- reporter (AID 1101).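 Note: HEK293 cells carrying a splicing-competent luciferase reporter gene; test concentration not given here.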 The following applies: luminescence, 24 h, higher = more signal, called active from +8 up or from −8 down. On the technique in general: Reporter assays use an easily measured gene product as a stand-in for the process of interest.

Assay [15] has as its target Fibroblast growth factor 10 (Homo sapiens) (UniProt O15520). As to the kind of experiment: FGF10 binders on small-molecule microarrays, primary screen, biochemical, small-molecule microarray, 635 nm fluorescence (AID 1102). The settings on record: FGF10 binding, fluorescence 635 nm, higher = more signal.
Assay [16] relates to glycogen synthase kinase-3 (GSK3A per assay name; protocol says GSK3B). As to the kind of experiment: GSK3 binders on small-molecule microarrays, primary screen, biochemical, small-molecule microarray, 635 nm fluorescence, GSK3A (AID 1103). Note: the record names both GSK3A and GSK3B. The following applies: small-molecule microarray binding, fluorescence 635 nm; higher = more signal.
The target in assay [17] is Epidermal growth factor receptor (Homo sapiens) (UniProt P00533). As to the kind of experiment: EGFR binders on small-molecule microarrays, primary screen, biochemical, small-molecule microarray, 635 nm fluorescence (AID 1104).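 Note: score merges 667 nm emission intensity with spot signal to noise over triplicate slides.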 The following applies: EGFR binding, higher = more signal.
Assay [18] has as its target Follistatin-related protein 3 (Homo sapiens) (UniProt O95633). As to the kind of experiment: FSTL3 binders on small-molecule microarrays, primary screen, biochemical, small-molecule microarray, 635 nm fluorescence (AID 1105).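 Note: score merges emission near 667 nm and signal to noise per printed spot across three slides.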 The following applies: FSTL3 binding, higher = more signal.
The target of assay [19] is Dickkopf-related protein 1 (Homo sapiens) (UniProt O94907). As to the kind of experiment: DKK1 binders on small-molecule microarrays, primary screen, biochemical, small-molecule microarray, 635 nm fluorescence scan (AID 1106).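 Note: score merges emission near 667 nm with signal to noise over three replicate slides.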 The following applies: DKK1 binding, higher = more signal.
Assay [20] concerns Inhibin beta A chain (activin A). As to the kind of experiment: INHBA (activin A) binders on microarrays, primary screen, biochemical, small-molecule microarray, 635 nm fluorescence scan (AID 1107).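 Note: mouse activin A protein probed at 4.33 µg/mL on printed slides; score merges bound-protein fluorescence near 667 nm with spot signal-to-noise.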 The following applies: small-molecule microarray binding, higher = more signal.

Active and inactive are the calls of the source.

Epidermal growth factor receptor (Homo sapiens), sequence (P00533 whole entry, looked up): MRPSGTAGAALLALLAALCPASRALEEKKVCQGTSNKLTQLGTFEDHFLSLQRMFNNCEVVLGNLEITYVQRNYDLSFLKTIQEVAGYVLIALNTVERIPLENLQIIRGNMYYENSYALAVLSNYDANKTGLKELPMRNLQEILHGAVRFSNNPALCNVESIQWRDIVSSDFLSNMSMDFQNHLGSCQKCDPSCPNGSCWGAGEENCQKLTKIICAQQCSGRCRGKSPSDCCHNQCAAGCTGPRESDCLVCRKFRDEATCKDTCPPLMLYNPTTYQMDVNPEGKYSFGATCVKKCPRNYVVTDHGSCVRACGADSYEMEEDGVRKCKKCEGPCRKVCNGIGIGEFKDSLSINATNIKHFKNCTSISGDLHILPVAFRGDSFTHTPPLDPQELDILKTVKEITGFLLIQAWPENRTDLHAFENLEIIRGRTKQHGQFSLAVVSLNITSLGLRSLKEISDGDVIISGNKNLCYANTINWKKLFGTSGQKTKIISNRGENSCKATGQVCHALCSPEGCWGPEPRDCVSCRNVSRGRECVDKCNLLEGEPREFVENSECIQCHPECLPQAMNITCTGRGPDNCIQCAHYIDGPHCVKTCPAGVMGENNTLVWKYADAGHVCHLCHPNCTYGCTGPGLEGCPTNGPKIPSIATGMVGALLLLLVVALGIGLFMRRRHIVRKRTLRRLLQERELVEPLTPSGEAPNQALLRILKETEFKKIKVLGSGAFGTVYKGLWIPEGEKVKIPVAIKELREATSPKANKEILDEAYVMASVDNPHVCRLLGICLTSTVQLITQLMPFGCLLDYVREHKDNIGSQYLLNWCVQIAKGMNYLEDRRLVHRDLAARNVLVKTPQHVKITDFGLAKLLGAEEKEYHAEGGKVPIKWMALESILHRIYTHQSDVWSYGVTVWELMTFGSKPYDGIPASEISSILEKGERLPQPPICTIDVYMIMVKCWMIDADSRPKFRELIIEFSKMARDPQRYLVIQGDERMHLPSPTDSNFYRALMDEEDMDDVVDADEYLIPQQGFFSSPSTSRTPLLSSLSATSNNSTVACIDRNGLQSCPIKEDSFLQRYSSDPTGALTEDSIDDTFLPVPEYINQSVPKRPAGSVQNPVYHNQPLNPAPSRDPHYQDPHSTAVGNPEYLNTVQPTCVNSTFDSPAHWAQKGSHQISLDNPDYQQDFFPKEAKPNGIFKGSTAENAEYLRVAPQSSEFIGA
Fibroblast growth factor 10 (Homo sapiens), sequence (O15520 whole entry, looked up): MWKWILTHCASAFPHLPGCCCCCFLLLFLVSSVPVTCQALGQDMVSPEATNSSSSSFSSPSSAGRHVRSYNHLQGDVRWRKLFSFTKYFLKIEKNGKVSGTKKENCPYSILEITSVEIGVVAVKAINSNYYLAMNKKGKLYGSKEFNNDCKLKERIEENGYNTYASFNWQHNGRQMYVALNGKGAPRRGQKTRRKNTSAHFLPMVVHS
Torsin-1A-interacting protein 2 (Homo sapiens), sequence (Q8NFQ8 whole entry, looked up): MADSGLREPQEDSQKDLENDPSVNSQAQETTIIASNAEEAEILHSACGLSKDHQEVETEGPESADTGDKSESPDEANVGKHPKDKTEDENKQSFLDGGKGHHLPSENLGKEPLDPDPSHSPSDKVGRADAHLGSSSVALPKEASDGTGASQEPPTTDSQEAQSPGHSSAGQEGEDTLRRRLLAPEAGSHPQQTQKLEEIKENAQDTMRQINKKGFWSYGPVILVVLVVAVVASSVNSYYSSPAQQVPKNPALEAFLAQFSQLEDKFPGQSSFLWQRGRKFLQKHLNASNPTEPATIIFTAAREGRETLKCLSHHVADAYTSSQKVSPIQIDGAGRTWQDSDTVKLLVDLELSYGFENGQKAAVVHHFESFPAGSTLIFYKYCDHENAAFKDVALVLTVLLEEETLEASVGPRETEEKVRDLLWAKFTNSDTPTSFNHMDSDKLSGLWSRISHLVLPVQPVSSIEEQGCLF
Neurogenic locus notch homolog protein 3 (Homo sapiens), sequence (Q9UM47 whole entry, looked up): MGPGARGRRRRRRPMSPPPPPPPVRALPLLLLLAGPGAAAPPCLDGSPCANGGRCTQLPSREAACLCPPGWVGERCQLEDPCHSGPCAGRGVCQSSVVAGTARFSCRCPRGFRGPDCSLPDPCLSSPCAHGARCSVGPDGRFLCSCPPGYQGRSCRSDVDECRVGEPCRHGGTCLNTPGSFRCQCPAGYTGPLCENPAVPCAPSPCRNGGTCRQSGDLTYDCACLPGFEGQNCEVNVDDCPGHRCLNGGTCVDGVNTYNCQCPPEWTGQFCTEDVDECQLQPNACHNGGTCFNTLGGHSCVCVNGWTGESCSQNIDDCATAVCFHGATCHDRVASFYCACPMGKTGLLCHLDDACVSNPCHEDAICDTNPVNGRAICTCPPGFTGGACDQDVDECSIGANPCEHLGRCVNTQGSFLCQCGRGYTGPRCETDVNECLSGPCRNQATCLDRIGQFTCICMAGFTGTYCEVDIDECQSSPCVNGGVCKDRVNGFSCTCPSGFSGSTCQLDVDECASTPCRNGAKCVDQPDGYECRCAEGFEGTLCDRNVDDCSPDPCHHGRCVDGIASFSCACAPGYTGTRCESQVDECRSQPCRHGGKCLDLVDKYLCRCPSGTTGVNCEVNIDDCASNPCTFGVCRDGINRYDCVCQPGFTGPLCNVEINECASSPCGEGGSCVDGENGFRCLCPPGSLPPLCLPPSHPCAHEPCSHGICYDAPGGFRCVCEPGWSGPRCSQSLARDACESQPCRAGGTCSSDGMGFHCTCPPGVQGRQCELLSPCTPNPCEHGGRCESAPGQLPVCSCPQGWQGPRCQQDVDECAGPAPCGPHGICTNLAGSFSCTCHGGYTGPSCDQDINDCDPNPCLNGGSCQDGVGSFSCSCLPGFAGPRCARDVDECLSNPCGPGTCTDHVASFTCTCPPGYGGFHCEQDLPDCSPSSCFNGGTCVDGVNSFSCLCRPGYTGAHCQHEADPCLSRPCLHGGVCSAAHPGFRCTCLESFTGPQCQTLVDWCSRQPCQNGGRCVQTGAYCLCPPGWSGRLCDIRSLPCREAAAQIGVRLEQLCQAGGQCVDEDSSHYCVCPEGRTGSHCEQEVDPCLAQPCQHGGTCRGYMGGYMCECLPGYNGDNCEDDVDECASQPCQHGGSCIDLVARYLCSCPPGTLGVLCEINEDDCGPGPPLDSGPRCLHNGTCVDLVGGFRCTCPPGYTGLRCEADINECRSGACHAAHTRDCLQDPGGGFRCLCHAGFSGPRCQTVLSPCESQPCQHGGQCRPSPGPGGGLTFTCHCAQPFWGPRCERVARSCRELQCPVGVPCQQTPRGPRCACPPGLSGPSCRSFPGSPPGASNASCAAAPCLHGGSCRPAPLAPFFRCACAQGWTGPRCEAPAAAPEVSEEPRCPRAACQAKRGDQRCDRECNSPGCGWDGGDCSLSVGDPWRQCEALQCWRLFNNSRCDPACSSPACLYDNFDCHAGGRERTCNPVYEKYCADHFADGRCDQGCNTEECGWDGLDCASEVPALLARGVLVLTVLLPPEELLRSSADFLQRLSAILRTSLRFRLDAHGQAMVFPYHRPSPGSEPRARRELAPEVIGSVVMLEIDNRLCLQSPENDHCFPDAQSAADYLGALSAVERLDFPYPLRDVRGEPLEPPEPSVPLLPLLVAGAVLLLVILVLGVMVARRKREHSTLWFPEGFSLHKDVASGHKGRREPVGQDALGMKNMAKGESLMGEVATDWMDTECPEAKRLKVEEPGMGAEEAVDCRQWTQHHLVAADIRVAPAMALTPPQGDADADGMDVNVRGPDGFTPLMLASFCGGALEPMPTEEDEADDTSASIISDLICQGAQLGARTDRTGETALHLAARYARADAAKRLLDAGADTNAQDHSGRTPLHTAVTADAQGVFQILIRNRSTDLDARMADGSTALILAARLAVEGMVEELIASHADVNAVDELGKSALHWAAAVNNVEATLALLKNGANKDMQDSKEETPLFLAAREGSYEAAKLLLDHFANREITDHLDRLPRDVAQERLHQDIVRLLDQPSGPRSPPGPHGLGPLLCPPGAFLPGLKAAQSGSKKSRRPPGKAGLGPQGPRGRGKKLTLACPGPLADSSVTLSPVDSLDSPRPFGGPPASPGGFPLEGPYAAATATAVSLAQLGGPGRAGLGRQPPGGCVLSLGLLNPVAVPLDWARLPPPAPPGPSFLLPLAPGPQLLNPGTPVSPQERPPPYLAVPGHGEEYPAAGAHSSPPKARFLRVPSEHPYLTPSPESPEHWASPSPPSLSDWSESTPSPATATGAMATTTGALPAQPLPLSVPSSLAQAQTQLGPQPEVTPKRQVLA
Dickkopf-related protein 1 (Homo sapiens), sequence (O94907 whole entry, looked up): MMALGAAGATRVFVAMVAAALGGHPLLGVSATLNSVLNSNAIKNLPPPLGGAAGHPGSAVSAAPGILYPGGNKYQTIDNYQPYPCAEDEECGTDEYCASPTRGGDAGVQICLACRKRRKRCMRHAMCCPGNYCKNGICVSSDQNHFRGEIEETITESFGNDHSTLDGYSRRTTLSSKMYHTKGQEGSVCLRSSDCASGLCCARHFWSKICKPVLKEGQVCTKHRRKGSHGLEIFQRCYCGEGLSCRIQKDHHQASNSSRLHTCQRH
Follistatin-related protein 3 (Homo sapiens), sequence (O95633 whole entry, looked up): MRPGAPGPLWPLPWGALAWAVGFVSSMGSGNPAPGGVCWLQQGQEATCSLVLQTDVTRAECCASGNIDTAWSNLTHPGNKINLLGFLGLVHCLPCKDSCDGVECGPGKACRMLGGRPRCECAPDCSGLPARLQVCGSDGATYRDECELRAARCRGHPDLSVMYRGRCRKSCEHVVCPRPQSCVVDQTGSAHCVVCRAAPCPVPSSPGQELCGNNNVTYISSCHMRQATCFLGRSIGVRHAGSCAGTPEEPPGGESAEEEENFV

For `O=C1O[C@@H](c2ccccc2)[C@@H](c2ccccc2)N2[C@@H](c3ccccc3OCCO)[C@]3(C(=O)Nc4ccc(C#CCCO)cc43)[C@@H](C(=O)N3CCCCCCC3)[C@H]12`, the composite z-score came to 1.53 in assay [1]; 5.16 in assay [5]; 1.99 in [7]; 2.28 in assay [8]; 1.01 in assay [9]; 1.49 in assay [10]. Besides, the composite z-score is 2.19 in [11]; 3.2 in [12]; 1.87 in [13]; 1.71 in assay [15]; 1.45 in assay [16]; 2.05 in assay [17]. Further, the composite z-score in assay [18] worked out at 1.78; in assay [19], 2.69; in assay [20] it was 2.05. Also, the z-score in [2] was 0.295 (inactive); in assay [3], -4.61 (inactive); in assay [4], 1.33 (inactive); in assay [6], -0.798 (inactive); in assay [14], -1.32 (inactive).

Take `O=C1O[C@@H](c2ccccc2)[C@@H](c2ccccc2)N2[C@@H](c3ccc(O)cc3)[C@]3(C(=O)Nc4ccc(C#CC5(O)CCCCCC5)cc43)[C@@H](C(=O)NC[C@H](O)c3ccccc3)[C@H]12`: the composite z-score was 1.26 in assay [1]; 2.05 in [5]; -0.242 in [7]; -0.0578 in [8]; -0.0872 in [9]; -0.162 in assay [10]. The composite z-score in [11] is 1.29; in assay [12] it was -0.171; in [13], 0.467; in assay [15], -0.174; in [16] it was 0.791; in assay [17], -0.568. Besides, the composite z-score in [18] is -0.442; in assay [19] it was -0.505; in assay [20] it was -0.357. The z-score in [2] was 0.21 (inactive); in assay [3], -0.0625 (inactive); in assay [4], 1.24 (inactive); in assay [6], -0.255 (inactive); in [14], -0.55 (inactive).

Regarding `Cc1ccc(S[C@]2(C(=O)NCC(F)(F)F)CC(=O)N(Cc3ccccc3C(F)(F)F)[C@@H]2c2ccc(CO)cc2I)cc1`, the composite z-score in [1] was -0.987; in [5], 0.779; in assay [7] it was -0.072; in assay [8] it was -0.859; in assay [9], -1.45; in [10], -0.254. The composite z-score was 1.46 in [11]; -0.255 in assay [12]; 0.956 in assay [13]; -1.34 in assay [15]; -1.49 in assay [16]; -1.96 in [17]. Besides, the composite z-score in assay [18] is -1.28; in assay [19], -1.7; in [20] it was 0.283. In addition, the z-score in assay [2] is -1.54 (inactive); in [3], -2.79 (inactive); in [4], 1.65 (inactive); in [6], 0.625 (inactive); in [14], -0.0164 (inactive).

Take `COC(=O)[C@@]1(Cc2ccc(F)cc2)[C@H]2c3cc(C(=O)N4CCCC4)n(CCc4ccc(O)c(O)c4)c3C[C@H]2CN1C(=O)c1ccccc1`: the composite z-score in [1] is -0.522; in [5], 3.22; in [7], 1.17; in [8] it was -0.97; in assay [9], -1.04; in assay [10], 0.978. For the same compound, the composite z-score is 0.391 in assay [11]; 1.8 in [12]; 1.04 in [13]; -0.206 in assay [15]; -1.73 in assay [16]; -0.0942 in [17]. Also, the composite z-score was -0.457 in assay [18], -0.359 in assay [19] and 1.1 in assay [20]. In addition, the z-score in assay [2] was 1.34 (inactive); in assay [3] it was 1.16 (inactive); in assay [4], 1.96 (inactive); in [6], -0.469 (inactive); in assay [14] it was -2.62 (inactive).

Turning to `C=CC1c2cc(O)c(OC)cc2CCN1Cc1cc2c(cc1Br)OCO2` (stereo not given), the composite z-score in [1] was 1.25; in [5] it was 2.51; in assay [7], 0.386; in assay [8], 0.289; in assay [9] it was 0.435; in assay [10], -0.132. Further, the composite z-score is 1.59 in assay [11]; 0.276 in [12]; 1.04 in [13]; -0.0398 in assay [15]; -0.277 in assay [16]; 0.0492 in [17]. Further, the figures for the composite z-score in [18], in assay [19] and in assay [20] were 0.327, 0.565 and 1.9, respectively. The z-score in assay [2] was -17.7 (active); in assay [3], -19.8 (active); in assay [4], -1.33 (inactive); in assay [6], -2 (inactive); in [14] it was 0.203 (inactive).
